Source: article PMC7819943, “Rice protein-binding microarrays: a tool to detect cis-acting elements near promoter regions in rice”
In all, about 35,000 sequences were measured (“fluorescence intensity (a.u.)”: median about 10,000, highest 2% from about 52,000 on). What follows is part of a selection rich in the highest values, with near analogues and random picks from the rest.

Biological target: T1, OsWOX13 (Oryza sativa, UniProt Q5QMM3 1-267)
T1 sequence: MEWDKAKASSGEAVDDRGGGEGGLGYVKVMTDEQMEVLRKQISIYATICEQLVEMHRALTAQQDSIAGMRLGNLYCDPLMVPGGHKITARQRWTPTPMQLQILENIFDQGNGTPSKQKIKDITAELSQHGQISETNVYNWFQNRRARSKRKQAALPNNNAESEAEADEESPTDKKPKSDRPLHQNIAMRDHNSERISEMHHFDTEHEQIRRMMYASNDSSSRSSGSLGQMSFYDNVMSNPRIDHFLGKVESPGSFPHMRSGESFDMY
Test: protein-binding microarray (RPBM); PBS, 2% BSA, 51.3 ng/ul salmon testes DNA, 50 uM zinc acetate, 200 nM TF, 25 C, 1 h; high values mean tight binding
Conditions: protein: recombinant; tags: N-terminal polyhistidine and DsRed monomer fusion (pET32a); label: CyDye5-dUTP incorporated in the synthesized complementary strand; 3' TTTTT single-stranded linker to array surface; dsDNA, one strand shown
Summary of the method: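 Binding signal is defined as the fluorescence intensity of each feature in arbitrary units, read on an Axon 4000B scanner. Transcription factors with N-terminal polyhistidine and DsRed fusions came from E. coli BL21-CodonPlus and were purified on Ni–NTA. They were incubated at 200 nM for 1 h at 25 °C on a custom Agilent array that had been made double-stranded with Cy5-dUTP, with 50 µM zinc acetate present, and the array was washed.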

Compared with “TCTAAACTAATCTAATCTAGCAACGCGATTTAGCCGATACCGGAGTCACCTAGTGCAG”, “TTCTGTCAATTAGGTGGGTGACATGTGGATCCCACGATATCGGAGTCACCTAGTGCAG” is higher in binding signal: 9190 fluorescence intensity (a.u.) for the first, 13200 fluorescence intensity (a.u.) for the second.

First: TTATTTGCATTGATTTAATAGGGTTTACTCTTGCTTTGCACGGAGTCACCTAGTGCAG
Second: GTGATTACATTGATAATAATTGATTGAATCAGTTTGTTCTCGGAGTCACCTAGTGCAG
The binding signal of the first is lower: 7870 fluorescence intensity (a.u.) for the first, 62600 fluorescence intensity (a.u.) for the second.

Compared with “TCATTGATTGATTGGTACTACTACTGCTAGAAGAAAAGGCCGGAGTCACCTAGTGCAG”, “TACCTTAATTTATTGATTGCACTCTTGTTCTCACACGGTTCGGAGTCACCTAGTGCAG” is lower in binding signal: 55200 fluorescence intensity (a.u.) for the first, 53200 fluorescence intensity (a.u.) for the second.

Compared with “TTGATTGGAAAGATTGGAAAGAATTGAATGCGAATTGGTACGGAGTCACCTAGTGCAG”, “CTTTGATTACATCAAGCCACTGAATTATCAGTTATAATCTCGGAGTCACCTAGTGCAG” is lower in binding signal: 34500 fluorescence intensity (a.u.) for the first, 23100 fluorescence intensity (a.u.) for the second.

Going from “TTGATTGTGAATTTATAATGTTTGGATATAATGATTACTTCGGAGTCACCTAGTGCAG” to “GATAAATTAATAAAATTATCAAAATTTTATGATTGGTTTACGGAGTCACCTAGTGCAG”, the binding signal rises from 34500 fluorescence intensity (a.u.) to 54900 fluorescence intensity (a.u.).

First: ACTGATTTGTTTTATTGTTTTGATTTTAATCCTCTCAATTCGGAGTCACCTAGTGCAG
Second: AGATAGATTAATATATGATAAATCACTAATATCAAATTTACGGAGTCACCTAGTGCAG
The binding signal of the first is higher: 38800 fluorescence intensity (a.u.) for the first, 5780 fluorescence intensity (a.u.) for the second.

Going from “ATATCAATCCGATGATATTAATTTTAGCAAATAAAATTTACGGAGTCACCTAGTGCAG” to “ATTACATACCTGATTGAGTTGGTACTACAAGGCAGGGAGCCGGAGTCACCTAGTGCAG”, the binding signal rises from 5130 fluorescence intensity (a.u.) to 16400 fluorescence intensity (a.u.).

Going from “TAGAATTACTTACTAAATTGCTTGTTATATTGAAGATATTCGGAGTCACCTAGTGCAG” to “AAAATAGTTAATACTCAATTAATCATGAGCTAATGGCTCACGGAGTCACCTAGTGCAG”, the binding signal rises from 5790 fluorescence intensity (a.u.) to 9240 fluorescence intensity (a.u.).

First: CATAATTACCAGACATGTTAAATTTAATATATGGATGTATCGGAGTCACCTAGTGCAG
Second: ATTATTGATTTGATGAAACTAATTTAGTATTATAAATATTCGGAGTCACCTAGTGCAG
The binding signal of the first is higher: 40800 fluorescence intensity (a.u.) for the first, 34600 fluorescence intensity (a.u.) for the second.

First: GTGATAATTTAGTTACTAAACATGTTGTGAAACTTTATCTCGGAGTCACCTAGTGCAG
Second: GGATAAAATTTAAATTGTACCAGTTTACGACGAATTACATCGGAGTCACCTAGTGCAG
The binding signal of the first is lower: 3720 fluorescence intensity (a.u.) for the first, 8600 fluorescence intensity (a.u.) for the second.

Going from “AGTAATTGATTAATTTTGTGACAGAGGTGGTCACTATATGCGGAGTCACCTAGTGCAG” to “TATGATAAAATTGTTACATCATTTACCAGATGATTTAGAACGGAGTCACCTAGTGCAG”, the binding signal falls from 61000 fluorescence intensity (a.u.) to 7880 fluorescence intensity (a.u.).

First: ATTGAATAATCAAAATTTCAATCTTTGATCGATGAGGTATCGGAGTCACCTAGTGCAG
Second: ATTTTGGTTGATTTGTAAACAGAGGGATTAATTTGTGCATCGGAGTCACCTAGTGCAG
The binding signal of the first is lower: 12100 fluorescence intensity (a.u.) for the first, 15400 fluorescence intensity (a.u.) for the second.

First: CTATATAAAACTGATTGATTCATATTACTACGACGTTTTACGGAGTCACCTAGTGCAG
Second: CTTTATTGATAGGATAAAATTGTTACATCGTTTACCAGATCGGAGTCACCTAGTGCAG
The binding signal of the first is lower: 6690 fluorescence intensity (a.u.) for the first, 52600 fluorescence intensity (a.u.) for the second.

Compared with “ACTGATTGACGTTTCTCATAACTAAAATATAGGTATTGTGCGGAGTCACCTAGTGCAG”, “TTAAGTAATTAAGAGGTGATAGTTAATTTATGCATGCATGCGGAGTCACCTAGTGCAG” is lower in binding signal: 60900 fluorescence intensity (a.u.) for the first, 30400 fluorescence intensity (a.u.) for the second.

First: ATAAATAACTTTGATATAAATTGTTTGAATAAAACTAATGCGGAGTCACCTAGTGCAG
Second: CTAATTGAATAATCAAAATTTTAATCTTTGGTCGATAATGCGGAGTCACCTAGTGCAG
The binding signal of the first is lower: 14300 fluorescence intensity (a.u.) for the first, 63700 fluorescence intensity (a.u.) for the second.

Compared with “CATCATCTCTAATTTTAATCAAAATATAAACTTTGCAGTGCGGAGTCACCTAGTGCAG”, “TGTGACAAACAATGATTACCAAGCTTTTGGGGAAATATAGCGGAGTCACCTAGTGCAG” is higher in binding signal: 9140 fluorescence intensity (a.u.) for the first, 16900 fluorescence intensity (a.u.) for the second.

First: TCATGATTAAGATGGGCTCACTATGTAATTTTATTTATAACGGAGTCACCTAGTGCAG
Second: AATAATTTGCCAATACCAACATTTTACTATAAATACTTATCGGAGTCACCTAGTGCAG
The binding signal of the first is higher: 8240 fluorescence intensity (a.u.) for the first, 5410 fluorescence intensity (a.u.) for the second.

Going from “GCGCTGATACTTGTAATCAATCAACTCATCAGCATGGTCTCGGAGTCACCTAGTGCAG” to “GTAGTTAATTGTAAACACTGTACTAAGCAGTATACATTTTCGGAGTCACCTAGTGCAG”, the binding signal falls from 26100 fluorescence intensity (a.u.) to 20300 fluorescence intensity (a.u.).

Compared with “ACACAATCATTTATACAAAGCATATAATGGGCCTGTTCGGCGGAGTCACCTAGTGCAG”, “TGCTTGTAATTTCTATAAAATTAGCAGTATTTTGATGCTACGGAGTCACCTAGTGCAG” is higher in binding signal: 6100 fluorescence intensity (a.u.) for the first, 9240 fluorescence intensity (a.u.) for the second.

Compared with “TTGACATAATATAATCATGTGATATCTTATTGTAAAGATTCGGAGTCACCTAGTGCAG”, “GTTTATTTATAATTATATTATATTAATATTGTTTGAAAATCGGAGTCACCTAGTGCAG” is lower in binding signal: 10400 fluorescence intensity (a.u.) for the first, 8200 fluorescence intensity (a.u.) for the second.

First: GATCAATAATTGAATATATTTTAATAATAAATTTGTCTTGCGGAGTCACCTAGTGCAG
Second: ATCAATAATTGAACATATTTTCATAATAAATTTGTCTTGGCGGAGTCACCTAGTGCAG
The binding signal of the first is higher: 55500 fluorescence intensity (a.u.) for the first, 42100 fluorescence intensity (a.u.) for the second.
